Experimental data reported in PubChem BioAssay (NCI).
This is part of a sample that, as a whole, favours compounds with a hit. Of some 79,000 tested, about 15% had one in any assay. Calls of active or inactive are those of the source. Rule as the data show it: active = growth inhibition above about 70%; inactive = the rest.

Tests used:
[1] = NCI Yeast Anticancer Drug Screen. Data for the rad50 strain (AID 155);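 also: 0% = growth of vehicle-only cultures of the same strain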; settings: S. cerevisiae rad50 strain growth inhibition; at 50.0 µM; active compounds read high
Outline: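 Vehicle-treated cultures provide the reference for the growth inhibition reported for compound-exposed, repair-deficient yeast.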

[2] = NCI Yeast Anticancer Drug Screen. Data for the mec2-1 strain (AID 157); settings: S. cerevisiae mec2-1 strain, at 50.0 µM, active compounds read high
Outline: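 mec2-1 yeast strain, carrying an alteration in DNA damage repair or cell cycle control, was exposed to compounds; growth inhibition was measured relative to vehicle-treated controls.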

[3] = NCI Yeast Anticancer Drug Screen. Data for the sgs1 mgt1 strain (AID 161);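 also: 0% = growth of cultures given vehicle only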; settings: S. cerevisiae sgs1 mgt1 strain, at 50.0 µM, active compounds read high
Outline: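 Compounds are added to genetically altered yeast, and growth is compared with cultures given vehicle alone to give percent inhibition.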

[4] = NCI Yeast Anticancer Drug Screen. Data for the cln2 rad14 strain (AID 165);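 also: 0% = growth equal to vehicle treated cultures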; settings: S. cerevisiae cln2 rad14 strain, at 50.0 µM, active compounds read high
Outline: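 Yeast carrying cln2 and rad14 alterations (cell cycle control and DNA damage repair) were exposed to compounds. Growth inhibition was measured against vehicle-treated controls.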

[5] = NCI Yeast Anticancer Drug Screen. Data for the bub3 strain (AID 167); settings: S. cerevisiae bub3 mutant strain, at 50.0 µM, active compounds read high
Outline: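 Mutant yeast screening strain plus compound; vehicle-treated cultures serve as the 0% inhibition reference.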

[6] = NCI Yeast Anticancer Drug Screen. Data for the mlh1 rad18 strain (AID 175); settings: S. cerevisiae mlh1 rad18 strain growth inhibition; at 50.0 µM; active compounds read high
Outline: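 Growth inhibition of the yeast strain was measured after compound exposure and expressed relative to vehicle-treated controls. The strain carries defined defects in DNA damage repair.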

Measured: growth inhibition

COc1cc(C=NCc2ccccc2)cc(OC)c1O
inactive: [1] -1.05% | [2] 19.2% | [3] 4.7% | [4] -14.6% | [5] 19.8% | [6] 8.9%

CC(C)C1CCC2(C)C(CCC3C4(C)CCCC32OC4=O)C1 (configuration not stated)
inactive: [1] -17.7% | [2] -13.6% | [3] -4.8% | [4] -27.2% | [5] -0.15% | [6] 23.7%

CCSC(SCC)C(O)C(O)C(O)C(C)O (configuration not stated)
inactive: [1] 31.8% | [2] 1.55% | [3] 4% | [4] -34.1% | [5] -5.05% | [6] 6.55%

Cc1cc2c(c(C(=O)NCC(=O)O)c1)Oc1c(cc(C)cc1C(=O)NCC(=O)O)S2
inactive: [1] -17% | [2] 20.1% | [3] -4.95% | [4] 14.8% | [5] -29.9% | [6] 20.9%

O=C1CCCC2=C1C(c1ccc(Cl)c(Cl)c1)C1=C(CCCC1=O)O2
inactive: [1] 1.05% | [2] 7.05% | [3] -7.25% | [4] -18.5% | [5] 12.6% | [6] 6.45%

O=c1[nH]cc(Cl)cc1Cl
inactive: [1] 0.05% | [2] 3.85% | [3] -4% | [4] -8.35% | [5] 2.3% | [6] -1.45%

Cc1ccc(N(CN2C(=O)CCC2=O)CS(=O)(=O)c2ccc(C)cc2)cc1
inactive: [1] -1.85% | [2] -8.6% | [3] -9.15% | [4] 21.4% | [5] -5.65% | [6] 0.8%

CC1=C(C(=O)NNC(=O)C[N+](C)(C)C)CC(C(=O)NNC(=O)C[N+](C)(C)C)=C(C)N1
inactive: [1] -12.4% | [2] -21.1% | [3] -10.9% | [4] -31.2% | [5] -13.2% | [6] -39.9%

C#CC1(NC(=O)c2ccccc2C(=O)Nc2cccc(C(F)(F)F)c2)CCCCC1
inactive: [1] -12.9% | [2] -19.1% | [3] -14.2% | [4] 11.3% | [5] -20.1% | [6] -14.2%

N#Cc1c(F)cccc1N1CCSCC1
inactive: [1] 3.5% | [2] -17.8% | [3] 14.3% | [4] 25.4% | [5] 11.5% | [6] -0.55%

Oc1ccccc1/C=N\Sc1ccc(Br)cc1
inactive: [1] 23.9% | [2] 13.8% | [3] 22% | [4] 4.25% | [5] 3.95% | [6] 17%

Cc1ccc(-c2ccno2)cc1
inactive: [1] 1.7% | [2] 3.15% | [3] 1.25% | [4] -14.3% | [5] -8.3% | [6] 2.25%

O=[N+]([O-])c1ccc(OC2OC(CO)C(O)C(O)C2O)cc1 (configuration not stated)
inactive: [1] 31.2% | [2] -0.45% | [3] -4.7% | [4] 5.1% | [5] 24% | [6] 10.2%

NC(=O)Oc1ccc(Cc2ccccc2)cc1
inactive: [1] -20.7% | [2] -43.2% | [3] -12.6% | [4] -8.95% | [5] -40.4% | [6] -5.05%

COc1cccc(C2C3=C(COC3=O)Oc3cc4c(cc32)OCO4)c1 (configuration not stated)
inactive: [1] -41.1% | [2] -24.4% | [3] -31.4% | [4] -1.6% | [5] -4.55% | [6] -14.2%

CC1(C)SC2C(C(=O)O)N=C(Cc3ccccc3)N2C1C(=O)O (configuration not stated)
inactive: [1] 3.2% | [2] -17.9% | [3] -23.4% | [4] 1.45% | [5] -34% | [6] -7.05%

CCCOC(=O)CCCCCC1CCCCC1
inactive: [1] 15.2% | [2] 6.1% | [3] -5.8% | [4] -33.1% | [5] -8.1% | [6] 8%

COc1ccccc1C(O)c1ccccc1 (configuration not stated)
inactive: [1] 9.6% | [2] -30.4% | [3] 15.3% | [4] 11.4% | [5] 9.3% | [6] 3.75%

Cc1ccc(CN(CCO)Cc2ccccc2)cc1
inactive: [1] 1.75% | [2] 39% | [3] 28.1% | [4] 0.65% | [5] 43.1% | [6] 47.1%

NC(N)=NS(=O)(=O)c1ccc(NC(=O)c2cccn3c(=O)c4ccccc4nc23)cc1
inactive: [1] -6.9% | [2] -2.5% | [3] 30.3% | [4] 11.7% | [5] -9.4% | [6] -20.9%

OC1OCc2cc3ccccc3cc21 (configuration not stated)
inactive: [1] 21.4% | [2] -0.95% | [3] -8.35% | [4] 3.6% | [5] -7.8% | [6] 3.65%

Cc1cccc(C(=O)NCC(=O)O)c1
inactive: [1] -13.8% | [2] -3.7% | [3] -9.9% | [4] -85.5% | [5] 4.5% | [6] -9.7%

Nc1nc2c(c(=O)[nH]1)NC(CCNc1ccc(C(=O)NC(CCC(=O)O)C(=O)O)cc1)CN2 (configuration not stated)
inactive: [1] 14% | [2] 14.9% | [3] 25.6% | [4] 19.6% | [5] 7.65% | [6] 16.1%

CSCCC(NC=O)C(=O)O (configuration not stated)
inactive: [1] -0.65% | [2] -5.35% | [3] 7.9% | [4] 1.05% | [5] 5.75% | [6] 3.8%

O=S(=O)(/N=C1C=C/C(=N\S(=O)(=O)c2ccccc2)C2C/1C2(c1ccccc1)c1ccccc1)c1ccccc1 (configuration not stated)
inactive: [1] 39.7% | [2] 17.6% | [3] 29.8% | [4] -30.6% | [5] 1.75% | [6] 13.7%

CCNCCNC(=O)c1ccc(I)cc1
inactive: [1] -33.9% | [2] -7.2% | [3] -4.2% | [4] 6.65% | [5] -14.8% | [6] -10.8%

CC(=O)OC1=CC(=O)N(C(=O)c2ccccc2)C1
inactive: [1] -2.8% | [2] -5.95% | [3] -18.6% | [4] -12.2% | [5] 3.2% | [6] -6.55%

N#CC(=Nc1ccccc1N(C(=O)c1ccccc1)C(=O)c1ccccc1)c1ccccc1
inactive: [1] -21.3% | [2] -19.4% | [3] -30.4% | [4] 2.95% | [5] -51.5% | [6] -38.4%

CC(=O)CCCCc1ccccc1
inactive: [1] -1.45% | [2] -8.45% | [3] -9.3% | [4] -71.6% | [5] -9.2% | [6] -1%

FC(F)(F)c1cccc(NC(=S)N2CCOCC2)c1
inactive: [1] 0.35% | [2] -2% | [3] 1.05% | [4] -4.2% | [5] 0.3% | [6] -11.7%

CCOc1ccc(N=c2ccn3ccccc3c2)cc1
inactive: [1] -2.05% | [2] -10.3% | [3] -24.2% | [4] -24.4% | [5] 8.75% | [6] -28.5%

FC(F)(F)C(F)(F)C(F)(F)c1nc(C(F)(F)C(F)(F)C(F)(F)F)nc(C(F)(F)C(F)(F)C(F)(F)F)n1
inactive: [1] 22.1% | [2] -1% | [3] 31.5% | [4] 18.6% | [5] 15.1% | [6] 25.6%

COC1C(C(=O)O)=CC=CC1OC(C)=O (configuration not stated)
inactive: [1] 10.6% | [2] -5.45% | [3] -2.55% | [4] -44.1% | [5] 2.8% | [6] 13.6%

O=C(OCC(OC(=O)c1ccccc1)C(OC(=O)c1ccccc1)C(OC(=O)c1ccccc1)c1nn[nH]n1)c1ccccc1 (configuration not stated)
active: [1] 73% | [2] 88.4% | [4] 86.9% | [5] 85.2% | [6] 80.5%
inactive: [3] 59.4%

O=S1(=O)OCCOS(=O)(=O)C1S(=O)(=O)c1ccc2ccccc2c1
inactive: [1] 50.5% | [2] -6.15% | [3] 9.3% | [4] 34.8% | [5] 1.4% | [6] 11.8%

COc1ccc2cc(NC(=O)N/N=C\c3ccc(Cl)cc3)ccc2c1
inactive: [1] 33.2% | [2] 8.9% | [3] 26.9% | [4] 4.4% | [5] 27% | [6] 30.4%

CN(C)c1ccc(/C=C(\C#N)c2ccc(Cl)cc2Cl)cc1
inactive: [1] -15.8% | [2] -14.7% | [3] -0.35% | [4] -25.6% | [5] 7% | [6] 0.95%
